Experimental data as given in PubChem BioAssay AID504904 (The Scripps Research Institute Molecular Screening Center, 2011).
The list shows a part of the results. The source made the active and inactive calls. No stated cut-off is given here; in the data, active means activation above about 18%; inactive means the rest.

Each compound was assayed against Mu-type opioid receptor (Homo sapiens) + Delta-type opioid receptor (Homo sapiens) (UniProt P35372+P41143) (assay: agonists of MOR-DOR heterodimerization, confirmation, cell-based, luminescence (AID 504904;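 further: 0% = vehicle-treated cells and 100% = reference agonist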)). Details: cells, luminescence complementation, at 9.3 µM, stronger effect = higher value.
Mu-type opioid receptor (Homo sapiens) + Delta-type opioid receptor (Homo sapiens), sequence (P35372 whole entry, looked up): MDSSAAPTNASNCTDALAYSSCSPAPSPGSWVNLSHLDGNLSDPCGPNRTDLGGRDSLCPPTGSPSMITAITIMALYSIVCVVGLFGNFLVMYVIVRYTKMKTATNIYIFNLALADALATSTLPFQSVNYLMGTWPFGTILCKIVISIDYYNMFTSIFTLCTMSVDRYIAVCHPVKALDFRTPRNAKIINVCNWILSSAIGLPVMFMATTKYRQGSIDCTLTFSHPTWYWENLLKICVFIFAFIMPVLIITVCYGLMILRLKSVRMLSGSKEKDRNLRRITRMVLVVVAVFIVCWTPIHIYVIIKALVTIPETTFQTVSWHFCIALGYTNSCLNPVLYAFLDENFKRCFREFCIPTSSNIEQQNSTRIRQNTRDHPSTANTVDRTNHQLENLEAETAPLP
Mu-type opioid receptor (Homo sapiens) + Delta-type opioid receptor (Homo sapiens), sequence (P41143 whole entry, looked up): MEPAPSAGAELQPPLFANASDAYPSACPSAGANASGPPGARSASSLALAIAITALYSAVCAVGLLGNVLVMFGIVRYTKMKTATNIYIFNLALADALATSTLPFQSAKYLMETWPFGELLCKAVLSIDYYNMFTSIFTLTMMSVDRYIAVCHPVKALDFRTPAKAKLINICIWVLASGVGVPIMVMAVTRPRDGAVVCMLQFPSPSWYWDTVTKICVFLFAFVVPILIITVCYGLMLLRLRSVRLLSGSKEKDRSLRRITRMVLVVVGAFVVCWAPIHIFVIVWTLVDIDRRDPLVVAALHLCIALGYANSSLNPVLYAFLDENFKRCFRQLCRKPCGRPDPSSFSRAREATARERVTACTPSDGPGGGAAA

| Structure (SMILES) | activation |
| --- | --- |
| Cc1ccc(-n2c(SCC(=O)NCCC3=CCCCC3)nc3n[nH]c(C)c3c2=N)cc1Cl | 2.44% (inactive) |
| CCOC(=O)c1c(C)[nH]c2c1-c1ccccc1C(=O)C2=O | 18.7% (active) |
| COc1cc(C(=O)OC(C)C(=O)NCC2CCCCC2)cc(NC(=O)c2ccco2)c1OC (stereo unspecified) | 213% (active) |
| O=C(NC1=CC(=O)c2ccccc2C1=O)c1ccccc1 | 7.9% (inactive) |
| CN(C)C(CNC(=O)c1ccc(S(=O)(=O)NCc2ccco2)cc1)c1ccccc1 (stereo unspecified) | 16.7% (inactive) |
| COc1ccc(C(CNCC(=O)Nc2ccccc2F)N(C)C)cc1 (stereo unspecified) | 145% (active) |
